Source: PubChem BioAssay (NCI)
The panel holds about 83,000 compounds, 20% with a hit somewhere; the sample as a whole holds those more often.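 Growth was measured after 48 h exposure to one concentration of compound in 96-well plates. Values under 10 count as active.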 Values without a mark were called inactive. Activity calls are given as the source filed them.

What was measured:
Experiment in all cases: NCI-60 one-dose screen, 48 h (100 = growth as untreated, 0 = no growth, -100 = all killed)
Conditions in all cases: 10 µM
SK-MEL-2 melanoma = system: SK-MEL-2 melanoma
EKVX NSCLC = system: EKVX NSCLC
SN12C renal = system: SN12C renal
UO-31 renal = system: UO-31 renal
TK-10 renal = system: TK-10 renal
ACHN renal = system: ACHN renal
CAKI-1 renal = system: CAKI-1 renal
A498 renal = system: A498 renal
CCRF-CEM leukemia = system: CCRF-CEM leukemia
MOLT-4 leukemia = system: MOLT-4 leukemia
SR leukemia = system: SR leukemia
RPMI-8226 leukemia = system: RPMI-8226 leukemia
OVCAR-8 ovarian = system: OVCAR-8 ovarian
OVCAR-5 ovarian = system: OVCAR-5 ovarian
SK-OV-3 ovarian = system: SK-OV-3 ovarian
IGROV1 ovarian = system: IGROV1 ovarian
OVCAR-3 ovarian = system: OVCAR-3 ovarian
HS 578T breast = system: HS 578T breast
NCI/ADR-RES ovarian = system: NCI/ADR-RES ovarian
OVCAR-4 ovarian = system: OVCAR-4 ovarian

| SMILES | growth (SK-MEL-2 melanoma) | growth (EKVX NSCLC) | growth (SN12C renal) | growth (UO-31 renal) | growth (TK-10 renal) | growth (ACHN renal) | growth (CAKI-1 renal) | growth (A498 renal) | growth (CCRF-CEM leukemia) | growth (MOLT-4 leukemia) | growth (SR leukemia) | growth (RPMI-8226 leukemia) | growth (OVCAR-8 ovarian) | growth (OVCAR-5 ovarian) | growth (SK-OV-3 ovarian) | growth (IGROV1 ovarian) | growth (OVCAR-3 ovarian) | growth (HS 578T breast) | growth (NCI/ADR-RES ovarian) | growth (OVCAR-4 ovarian) |
| --- | --- | --- | --- | --- | --- | --- | --- | --- | --- | --- | --- | --- | --- | --- | --- | --- | --- | --- | --- | --- |
| COc1ccc(C2=Cc3ccc(OC(C)=O)cc3OC2)cc1 | 97.5% | 66.2% | 87.2% | 49.1% | 102% | 80.8% | 88.2% | 82.2% | 70.8% | 44.5% | 64.5% | 83.4% | 95.8% | 101% | 119% | 102% | 93.1% | 103% | 85.2% | – |
| COc1cc(-c2n/c(=C\c3c(O)[nH]c4ccccc34)cc3c2=Nc2ccccc2-3)cc(OC)c1OC | 35.6% | 45.8% | 34.3% | 33.9% | 57.9% | 37.2% | 29.5% | -16.3% (active) | – | -13.5% (active) | 8.26% (active) | 25.5% | 11.3% | 46.4% | -9.66% (active) | 44.3% | -16.6% (active) | 3.83% (active) | 4.78% (active) | 26.8% |
| CCOc1nc(-c2ccccc2)cc2c(O)c(C(=O)N/N=C/c3ccc(OC)cc3)[nH]c(=O)c12 | 98.5% | 99.7% | 114% | 66.8% | 120% | 100% | 92.5% | 132% | – | 63% | 112% | 82.2% | 109% | 125% | 95.5% | 82.3% | 106% | 96.8% | 105% | 98.3% |
| COc1cc(C2c3cc4c(cc3C(O)C(CO)C2CO)OCO4)cc(OC)c1OC (stereo unspecified) | 32.2% | 7.57% (active) | 46.1% | 13.4% | 46.7% | 53.9% | 65.9% | -0.141% (active) | 15.6% | 16.8% | 6.26% (active) | 30.1% | 30% | 50.9% | 15.9% | – | -44.5% (active) | -8.11% (active) | 79.2% | – |
| O=C(O)c1ccccc1C(=O)c1cccc2c(F)cccc12 | 103% | 108% | 100% | 87.1% | 110% | 98.2% | 104% | 130% | 92.3% | 93.1% | 115% | 104% | 99% | 110% | 109% | 113% | 117% | – | 104% | 98.4% |
| COc1cc(NS(C)(=O)=O)ccc1Nc1c2ccc(Cl)cc2nc2c(OC)cccc12 | -45.2% (active) | 70.4% | -10.7% (active) | 5.23% (active) | -55.3% (active) | -46.4% (active) | -37% (active) | -8.95% (active) | 2.75% (active) | -2.38% (active) | -16.5% (active) | -19.6% (active) | 11.7% | – | -5.68% (active) | 19.3% | 22.4% | 20.2% | 25.8% | 62.4% |
| Oc1ccc(Cn2cc3c(c2-c2ccccc2)CCc2cnoc2-3)cc1 | 102% | 80.2% | 91.7% | 88.8% | 111% | 90% | 81.7% | 104% | 99.1% | 80.5% | 76.8% | 82.1% | – | 105% | 94.4% | 120% | 107% | – | 86.2% | 95.8% |
| C/C(=N\NC(N)=S)C(C)(C)O | 98.5% | 67.1% | 87.1% | 68.9% | 126% | 90.2% | 89.6% | 91.7% | – | 44.9% | 81.2% | 74% | 55.3% | 105% | 109% | 22.4% | 53.1% | 97.1% | 32.7% | 66.6% |
| S=C(Cc1ccc(-c2ccccc2)cc1)N1CCOCC1 | 88.5% | 95.4% | 99.8% | 83.9% | 99.7% | 98.4% | 90.4% | 82% | 91.8% | 99.7% | 101% | 96.5% | 102% | – | 102% | 113% | 104% | 97.8% | 103% | 101% |
| Cn1cnc([N+](=O)[O-])c1Sc1nnc(-c2ccccc2)c(-c2ccccc2)n1 | 73% | 119% | 72.2% | 55.3% | 48.1% | 65.9% | -7.14% (active) | 97.9% | 8.92% (active) | 41% | – | 43.8% | 102% | 93.6% | 120% | 72% | 51.3% | 106% | 82.3% | 73.9% |
| O=C(COc1ccc(Cl)cc1Cl)Oc1coc(CSc2nc3ccccc3s2)cc1=O | 94.5% | 106% | 92.3% | – | 107% | 101% | 101% | -21.3% (active) | 88.7% | 86.4% | 98.6% | 87% | 21.3% | 116% | 102% | 64.3% | 114% | -1.61% (active) | 104% | 99.1% |
| CC1(C)Cc2c(cn(Cc3ccccc3)c2-c2ccccc2)-c2oncc21 | 102% | 85.2% | 97% | – | 106% | 99.9% | 79.8% | 126% | – | 86.1% | 86.8% | 74.8% | 101% | 111% | 96.4% | 121% | 110% | 103% | 92.5% | 98.5% |
| C(=C\c1nc2ccccc2s1)/c1ccc(N2CCOCC2)s1 | 81.2% | 87.8% | 93.8% | – | 89.6% | – | 83.3% | 86.4% | 58.2% | 51% | 26.3% | 62.9% | 97.6% | 112% | 98.7% | 100% | 85.8% | 112% | 69.9% | 72.9% |
| O=C(OCC1OC(n2cc(C(F)(F)F)c(=O)[nH]c2=O)CC1OC(=O)c1ccc([N+](=O)[O-])cc1)c1ccc([N+](=O)[O-])cc1 (stereo unspecified) | 78% | 107% | 43.4% | 50.3% | 86.7% | 16% | 38.6% | 60.6% | – | 77.4% | 60.4% | 71.9% | 66.8% | – | 63.1% | 82.3% | 74.1% | 88.5% | 88.7% | 88.2% |
| N#CN1CC[C@H](C(=O)Nc2ncc(-c3ccccc3)s2)C1 | -43.8% (active) | -0.13% (active) | – | 7.47% (active) | -30.9% (active) | 4.65% (active) | 9.65% (active) | -47% (active) | 9.27% (active) | -19.7% (active) | 0.907% (active) | 3.84% (active) | 2.85% (active) | 1.27% (active) | 5.15% (active) | 11% | -32.5% (active) | -7.39% (active) | 4.61% (active) | -6.05% (active) |
| COc1ccc(-c2csc(-c3cc(Cl)cc(Cl)c3Cl)n2)cc1 | 96.3% | 80.5% | 91.3% | – | 118% | 89.7% | 85.9% | 52.1% | 97.4% | 89% | 88.8% | 93.5% | 29.7% | 109% | 90.5% | 58.3% | 105% | 80.4% | 97.1% | – |
| COc1ccc(-c2nc(SCC(=O)c3ccc(Br)cc3)[nH]c(=O)c2C#N)cc1 | 103% | 107% | 112% | 86.3% | 99.6% | – | 99.9% | 78.5% | – | 96.8% | 94.5% | 104% | 106% | 102% | 113% | 112% | 99.3% | 96.4% | 110% | 120% |
